PBM binding z-score data for 40 sequences are collected here from the supplement of paper PMC6555819.

One experiment relates to RARg:RXRa (NR concentration 270 nM, RXRa partner concentration 90 nM). In words: PBM binding z-score (relative to random genomic background probes); higher = stronger binding; sequences stand for … in GC…GCGATTGACAGCGTAGAATGAAGG
The procedure, abridged: (§1)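 Each nuclear receptor dimer, without ligand, was incubated for 1 h on custom Agilent 4×180K protein-binding microarrays. Binding was detected with antibodies against each partner (one per run), and scanned fluorescence was regression-normalized. The binding z-scores are referenced to random human genomic background probes.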
Take GCTCGGAGGACAAGGTCAGATCTTTGTCCGTAGA: the PBM binding z-score came out at 3.19.

For CTACCAAGGTGAGCAAGGTCGTTGATTACTATTC, the PBM binding z-score amounted to 0.951.

In turn, CGTCCAAGATCAAGGTCAGTGAAAGAGACTCGAA came in with a PBM binding z-score of 2.83.

Sequence AGAATGAGGTTATTAAGATCAGGGAGTTGCGGTC returned a PBM binding z-score of 1.05.

Sequence ACAGACAGGTGAGGAAGGTAACTCAGGCTATCAT registered a PBM binding z-score of 0.425.

Sequence CGTCCATGGTCAGCAGGTCAGTGAAAGCGACGTG gave a PBM binding z-score of 1.81.

Consider TCTTGTAGATCATAGGTTAAGAAAGCCGAAGCCT, for which the PBM binding z-score came to 0.785.

Sequence CAAACTAGGTCACAAAGGTCAAAGTCCGTGCGTA registered a PBM binding z-score of 7.55.

Sequence CTCGAAAGGTCGTGCTAAGGTGAGTATACCAAAC yielded a PBM binding z-score of 6.03.

Take TCGAGTAGGTTAACAATGGGGCATTCAGCTTTCT: the PBM binding z-score came to 1.49.

For the sequence ACAGACAGGTGATGAAGGTTACTCAGGCTATCAT, the PBM binding z-score was found to be 0.777.

For AGAACGAGGGCACGCTGAGTTGATACCAGAGTAG, the PBM binding z-score was 1.91.

TAGCCTACGTCATTGGGCCAGTATAGTACGCATC yielded a PBM binding z-score of -0.281.

With GCGACTGGGGCATAAGCAGGTTACCATAACTTAA, the PBM binding z-score came out at 0.617.

The sequence GCTTCTAGGTCAGGTTGGTCAGCTAACGGGTACG yielded a PBM binding z-score of 2.88.

In the case of TGCCAAAGTTCAAAGGTAACGTAAGTATCCACAC, the PBM binding z-score came to 6.37.

In turn, TCTCCGAGGACACGAAAGGTCAGAGCTCGACATC yielded a PBM binding z-score of 4.91.

CCGACTGGGGCAGAAAGGTTACCAAACCATCCGG registered a PBM binding z-score of 1.52.

ACAGACAGGTGTTGAAGGTAACTCAGGCTATCAT: the PBM binding z-score is -0.0194.

In the case of TCGAGTAGGTTAGCGGCATTCAGAATGGCGTCGA, the PBM binding z-score was -0.482.

Sequence CCTACTGGGCCATTCACAGGTCATTGATCATATG gave a PBM binding z-score of 2.69.

Regarding AGAATGAGGTTATACGTAAATCAGGGAAGAAAGT, the PBM binding z-score was found to be 1.56.

Consider CCAGACAAGTGAAAGGTAACTCAGTCTGGTACGC, for which the PBM binding z-score is 0.201.

As for AGGATGAGGTTATTAAGATCAGGGAATTGCGGTC, the PBM binding z-score was determined as 1.41.

With ACTAGTTGGTCAGCTGCGGTCACACACAATTCGG, the PBM binding z-score was 1.23.

As to TCAGCCAGGTGAAGGTAACTCAGGTACGCAGTCG, the PBM binding z-score was determined as 0.119.

Consider TAGCCTAGGTCATTCGGGCCAGTATAGTGTCGGC, for which the PBM binding z-score worked out at 3.72.

Regarding ACTATTAGTTGACTTAGGGCAACCAATACGACGC, the PBM binding z-score is 0.838.

As to ACTAGCGGGCCAAGGGTCACTCAAGATTAGTCCG, the PBM binding z-score was 3.9.

Regarding GCAAACAGGTGAAACGCAGGTAACTCAGGGTGGC, the PBM binding z-score was 0.796.

As for CGTCAAAGTTCAACGAAGGTAACGTAAAGCACGC, the PBM binding z-score came out at 5.47.

On to ATCGAAAGGTCGAGGTAAGTATAGAGAAAGGGAA, for which the PBM binding z-score stood at 4.25.

CGTCCAAGGTCAAAGCTAGGTCAGTGAAAGCATT gave a PBM binding z-score of 7.9.

Turning to ATCTCTAGGCAACCAAGTTCAGTGAATGCCGAAC, the PBM binding z-score was 0.473.

In turn, TCATATAGGTAAACAGGTGAAATTCCGTAAGTTA registered a PBM binding z-score of 0.589.

In the case of TAGCCTAGGTCATTCAGGGGCGAGTATAGAAAGC, the PBM binding z-score was 4.27.

Consider GCAGCTAGGTCAGGTTGGTCAGCTAACGGGTACG, for which the PBM binding z-score is 2.31.

CCTATTTGGTCAGGAGGTCACACACCGGATATGA registered a PBM binding z-score of 5.12.

For GATACAGGGTCAGATAGAGGCCAGAGTATGGAAA, the PBM binding z-score was determined as 6.34.

In turn, CCGACTGGGGCAGAAAGGTAACCATACCATCCGG yielded a PBM binding z-score of 0.234.

The test system of the next experiment is RARg homodimer (NR concentration 270 nM). The description is as above. The procedure, abridged: as §1
GCTCGGAGGACAAGGTCAGATCTTTGTCCGTAGA registered a PBM binding z-score of 3.28.

For the sequence CTACCAAGGTGAGCAAGGTCGTTGATTACTATTC, the PBM binding z-score is 0.78.

As to CGTCCAAGATCAAGGTCAGTGAAAGAGACTCGAA, the PBM binding z-score was 3.03.

As to AGAATGAGGTTATTAAGATCAGGGAGTTGCGGTC, the PBM binding z-score turned out to be 0.672.

For the sequence ACAGACAGGTGAGGAAGGTAACTCAGGCTATCAT, the PBM binding z-score worked out at 0.577.

CGTCCATGGTCAGCAGGTCAGTGAAAGCGACGTG displayed a PBM binding z-score of 2.05.

TCTTGTAGATCATAGGTTAAGAAAGCCGAAGCCT: the PBM binding z-score is 0.187.

Turning to CAAACTAGGTCACAAAGGTCAAAGTCCGTGCGTA, the PBM binding z-score stood at 8.33.

Regarding CTCGAAAGGTCGTGCTAAGGTGAGTATACCAAAC, the PBM binding z-score is 4.31.

In turn, TCGAGTAGGTTAACAATGGGGCATTCAGCTTTCT came in with a PBM binding z-score of 0.51.

On to ACAGACAGGTGATGAAGGTTACTCAGGCTATCAT, for which the PBM binding z-score worked out at 0.687.

In the case of AGAACGAGGGCACGCTGAGTTGATACCAGAGTAG, the PBM binding z-score came to 2.16.

As for TAGCCTACGTCATTGGGCCAGTATAGTACGCATC, the PBM binding z-score was -0.0336.

In turn, GCGACTGGGGCATAAGCAGGTTACCATAACTTAA had a PBM binding z-score of 0.393.

In turn, GCTTCTAGGTCAGGTTGGTCAGCTAACGGGTACG displayed a PBM binding z-score of 3.68.

In turn, TGCCAAAGTTCAAAGGTAACGTAAGTATCCACAC returned a PBM binding z-score of 6.18.

TCTCCGAGGACACGAAAGGTCAGAGCTCGACATC displayed a PBM binding z-score of 5.54.

Take CCGACTGGGGCAGAAAGGTTACCAAACCATCCGG: the PBM binding z-score came to 1.35.

As to ACAGACAGGTGTTGAAGGTAACTCAGGCTATCAT, the PBM binding z-score was found to be 0.114.

In the case of TCGAGTAGGTTAGCGGCATTCAGAATGGCGTCGA, the PBM binding z-score was -0.458.

Turning to CCTACTGGGCCATTCACAGGTCATTGATCATATG, the PBM binding z-score worked out at 1.66.

Sequence AGAATGAGGTTATACGTAAATCAGGGAAGAAAGT showed a PBM binding z-score of 1.08.

For the sequence CCAGACAAGTGAAAGGTAACTCAGTCTGGTACGC, the PBM binding z-score turned out to be 0.303.

AGGATGAGGTTATTAAGATCAGGGAATTGCGGTC displayed a PBM binding z-score of 1.1.

ACTAGTTGGTCAGCTGCGGTCACACACAATTCGG yielded a PBM binding z-score of 1.87.

Take TCAGCCAGGTGAAGGTAACTCAGGTACGCAGTCG: the PBM binding z-score is -0.0268.

Take TAGCCTAGGTCATTCGGGCCAGTATAGTGTCGGC: the PBM binding z-score is 4.17.

For ACTATTAGTTGACTTAGGGCAACCAATACGACGC, the PBM binding z-score worked out at 0.945.

Consider ACTAGCGGGCCAAGGGTCACTCAAGATTAGTCCG, for which the PBM binding z-score was 3.71.

As for GCAAACAGGTGAAACGCAGGTAACTCAGGGTGGC, the PBM binding z-score was found to be 0.0633.

For CGTCAAAGTTCAACGAAGGTAACGTAAAGCACGC, the PBM binding z-score was found to be 6.39.

The sequence ATCGAAAGGTCGAGGTAAGTATAGAGAAAGGGAA gave a PBM binding z-score of 4.27.

On to CGTCCAAGGTCAAAGCTAGGTCAGTGAAAGCATT, for which the PBM binding z-score worked out at 7.36.

The sequence ATCTCTAGGCAACCAAGTTCAGTGAATGCCGAAC showed a PBM binding z-score of 0.591.

The sequence TCATATAGGTAAACAGGTGAAATTCCGTAAGTTA displayed a PBM binding z-score of 0.48.

Sequence TAGCCTAGGTCATTCAGGGGCGAGTATAGAAAGC registered a PBM binding z-score of 3.93.

Consider GCAGCTAGGTCAGGTTGGTCAGCTAACGGGTACG, for which the PBM binding z-score is 3.77.

Regarding CCTATTTGGTCAGGAGGTCACACACCGGATATGA, the PBM binding z-score came out at 4.67.

In the case of GATACAGGGTCAGATAGAGGCCAGAGTATGGAAA, the PBM binding z-score stood at 4.42.

Sequence CCGACTGGGGCAGAAAGGTAACCATACCATCCGG displayed a PBM binding z-score of 0.586.
